Inconclusive results are not listed. Activity calls are given as the source filed them. Calls come from the whole dose curve; as a rule, active = well fitted cell-killing curve with a large enough effect; inconclusive = small, poorly fitted or top-dose-only effect, or effect the other way; inactive = no such curve, though single readings can be large or run the other way.
test: Quantitative High-Throughput drug screen in 47 multiple myeloma cell lines against the NCATS MIPE library collection: KMS27_JCRB cell viability assay (AID 1918970); details: KMS27 myeloma cells, CellTiter-Glo ATP viability, 48 h; series mostly up to 45.8 µM; viability (% of DMSO): at the top concentration; note: nearly all actives have a fitted effect of over 30% in size
Text: PI: Beverly A. Mock Ph.D.
Laboratory of Cancer Biology and Genetics,
Center for Cancer Research, National Cancer Institute,
National Institute of Health, Bethesda, Maryland
Drug resistance and disease progression are common in multiple myeloma (MM) patients, underscoring the need for new therapeutic combinations. […] We hypothesized that effective combinations would reduce MYC expression and enhance p16 activity. […] These preclinical data identify potentially useful drug combinations for evaluation in drug-resistant MM and reveal potential mechanisms of combined drug sensitivity.
Described herein is the primary MIPE qHTS used to cherrypick compounds. Validated compounds were then further tested for potential synergistic activiy.
[1] Peat TJ, Gaikwad SM, Dubois W, Gyabaah-Kessie N, Zhang S, Gorjifard S, Phyo Z, Andres M, Hughitt VK, Simpson RM, Miller MA, Girvin AT, Taylor A, Williams D, D'Antonio N, Zhang Y, Rajagopalan A, Flietner E, Wilson K, Zhang X, Shinn P, Klumpp-Thomas C, McKnight C, Itkin Z, Chen L, Kazandijian D, Zhang J, Michalowski AM, Simmons JK, Keats J, Thomas CJ, Mock BA. Drug combinations identified by high-throughput screening promote cell cycle transition and upregulate Smad pathways in myeloma. […] Epub 2023 Jun 24. PMID: 37356470; PMCID: PMC10408729.
SEQUENCE No. (e.g., 1, 2, 3, etc.); […] (e.g., Cells, Incubation, Reagent, etc.); VALUE and DESCRIPTION.
1; Cells; 5 uL; white, solid bottom 1536-well Greiner assay plate.
2; Compounds; 23 nL; Kalypsis pin tool (Wako USA) equipped with a 1536-well pin head to transfer to the assay plates.
3; Incubation; 48 hours; 37C incubation.
4; Reagent;5uL; CellTiter Glo (Promega).
5; Detector; 425V; Luminescence; Viewlux PerkinElmer.
NOTES (numbers refer to Sequence numbers above)
1. The cell-based screening methods employed in this study were like those previously published. Briefly, the corresponding myeloma cell lines were screened in 1,536-well plates with 500 cells, 5-uL per well for inhibition of cell viability (assessed by measuring ATP levels with CellTiterGlo).
2. NCATS MIPE 4.0 library of approved and investigational drugs were added using the Kalypsis pin tool. Wells treated with DMSO only for 100% viability and media only wells for 0% viability were used as controls.
3. The assay plates were covered and incubated for 48 hours in a 37C, 5% CO2 incubator with controlled humidity.
4. After 48 hours, CellTilter-GloTM luminescent substrate mix (Promega) reagent was added to the assay plate and plates we incubated for 5 min at room temperature.
5. Signal was measured as median relative luminescence units on a ViewLux (PerkinElmer) multiplate reader.
[1] Heske CM, Davis MI, Baumgart JT, Wilson K, Gormally MV, Chen L, Zhang X, Ceribelli M, Duveau DY, Guha R, Ferrer M, Arnaldez FI, Ji J, Tran HL, Zhang Y, Mendoza A, Helman LJ, Thomas CJ. Matrix Screen Identifies Synergistic Combination of PARP Inhibitors and Nicotinamide Phosphoribosyltransferase (NAMPT) Inhibitors in Ewing Sarcoma. Clin Cancer Res. 2017 Dec 1;23(23):7301-7311. doi: 10.1158/1078-0432.CCR-17-1121. Epub 2017 Sep 12. PMID: 28899971; PMCID: PMC6636827.
Potency is the fitted concentration of half-maximal effect.

Structure (SMILES)	Potency	viability (% of DMSO)
CC(C)(N)C(=O)N[C@H](COCc1ccccc1)C(=O)N1CCC2(CC1)CN(S(C)(=O)=O)c1ccccc12	5.26 µM (active)	–
N=c1nc(N2CCCCC2)cc(N)n1O	–	151% (inactive)
CCn1cc(C(=O)O)c(=O)c2cc(F)c(N3CCNC(C)C3)c(F)c21 (stereo not given)	–	102% (inactive)
O=C(C=Cc1ccc(/C=C/C(=O)Nc2ccc(C3=NCCN3)cc2)cc1)Nc1ccc(C2=NCCN2)cc1	–	104% (inactive)
CO[C@@H]1[C@H](N(C)C(=O)c2ccccc2)C[C@H]2O[C@]1(C)n1c3ccccc3c3c4c(c5c6ccccc6n2c5c31)C(=O)NC4	1.32 µM (active)	–
COc1ccc2c3n(c(=NC(=O)c4cccnc4)nc2c1OC)CCN3	11.8 µM (active)	–
C[C@@H]1CN(Cc2ccc(F)cc2)[C@@H](C)CN1C(=O)c1cc2c(C(=O)C(=O)N(C)C)cn(C)c2cc1Cl	14.8 µM (active)	–
CC1(C)CNc2cc(NC(=O)c3cccnc3NCc3ccncc3)ccc21	–	122% (inactive)
COc1ccc(CC2=NN3C([C@@H](CCc4ccccc4)[C@@H](C)O)=NC(C)C3C(=O)N2)cc1OC (stereo not given in full)	–	145% (inactive)
Cc1cc2c(C(C)C)c(O)c(O)c(C=O)c2c(O)c1-c1c(C)cc2c(C(C)C)c(O)c(O)c(C=O)c2c1O	6.62 µM (active)	–
CC(C)OC(=O)C1=CN(C(=O)c2ccc(F)c(F)c2)CC(C)(C)c2c1[nH]c1ccccc21	–	97.1% (inactive)
COc1ccccc1[C@H](c1cccc2ccccc12)[C@@](C)(C#N)C(=O)N1CCC(c2cccc(C(F)(F)F)c2)CC1	3.32 µM (active)	–
CN(C)c1ccc(Nc2nc(N)n(C(=O)c3c(F)cccc3F)n2)cc1	23.5 µM (active)	–
COc1cc(F)c(F)c(Nc2ccc(I)cc2F)c1NS(=O)(=O)C1(C[C@H](O)CO)CC1	16.6 µM (active)	–
C[C@]12CC[C@H](O)CC1=CC[C@@H]1[C@H]2CC[C@]2(C)C(c3cccnc3)=CC[C@H]12	–	94.6% [at 23.2 µM] (inactive)
COc1ccccc1-c1cccc(-c2c(O)c3cc(C#N)c(Cl)cc3[nH]c2=O)c1	42.9 µM (active)	–
NC[C@H](O)c1ccc(O)c(O)c1	–	89.8% (inactive)
c1ccc([C@H]2CN3CCSC3=N2)cc1	–	101% (inactive)
NC(=O)c1ccc(-c2nc(-c3ccc4c(c3)OCO4)c(-c3ccccn3)[nH]2)cc1	–	128% (inactive)
OC(CCN1CCCCC1)(c1ccccc1)C1CC2C=CC1C2 (stereo not given)	–	124% (inactive)

Structure (SMILES)	Potency	viability (% of DMSO)
Nc1ncnc2nc(-c3ccc(N4CCOCC4)nc3)cc(-c3cccc(Br)c3)c12	–	116% (inactive)
O=C1CCc2cc(OCCCCc3nnnn3C3CCCCC3)ccc2N1	–	99.2% (inactive)
Nc1nc2ccc(OC(F)(F)F)cc2s1	–	115% (inactive)
O=C(Nc1cccnc1)N1CCC(Cc2cccc(Oc3ccc(C(F)(F)F)cn3)c2)CC1	16.6 µM (active)	–
O=C(Nc1nc2ccccc2n1CCN1CCOCC1)c1cccc([N+](=O)[O-])c1	7.43 µM (active)	–
Cn1cnc2c(F)c(Nc3ccc(Br)cc3Cl)c(C(=O)NOCCO)cc21	0.469 µM (active)	–
Cc1ccccc1C(OCCN(C)C)c1ccccc1 (stereo not given)	–	119% (inactive)
O=C(NOC[C@H](O)CO)c1ccc(F)c(F)c1Nc1ccc(I)cc1F	0.0105 µM (active)	–
CN(C)C(=O)c1ccc(S(=O)(=O)c2ccc(NC(=O)[C@@](C)(O)C(F)(F)F)c(Cl)c2)cc1	14.8 µM (active)	–
Clc1ccc(Nc2nnc(Cc3ccncc3)c3ccccc23)cc1	–	93.2% (inactive)
O=C(O)[C@@H](c1ccc(OCc2ccc3ccccc3n2)cc1)C1CCCC1	–	107% (inactive)
Nc1cccc(S(=O)(=O)N2CCCN(S(=O)(=O)c3ccc4c(c3)OCCO4)CC2)c1	–	121% (inactive)
CC(=O)Oc1ccccc1C(=O)O	–	151% (inactive)
CC(C)C[C@H](NC(=O)[C@@H](O)[C@H](N)Cc1ccccc1)C(=O)O	–	132% (inactive)
O=C1CCC(N2C(=O)c3ccccc3C2=O)C(=O)N1 (stereo not given)	–	117% (inactive)
CCc1cncnc1N1CCN(Cc2nc3ccc(C(F)(F)F)cc3[nH]2)CC1	7.43 µM (active)	–
O=c1[nH]c(-c2ccc(C(F)(F)F)cc2)nc2c1CSCC2	–	119% (inactive)
Cc1ccc(N(CC2=NCCN2)c2cccc(O)c2)cc1	16.6 µM (active)	–
CCOC(=O)N[C@@H]1CC[C@@H]2[C@@H](C1)C[C@H]1C(=O)O[C@H](C)[C@H]1[C@@H]2C=Cc1ccc(-c2cccc(F)c2)cn1	18.7 µM (active)	–
NS(=O)(=O)c1cc2c(cc1Cl)NC=NS2(=O)=O	–	126% (inactive)
